From PubChem BioAssay (NCATS)
Inconclusive results are not listed. Active and inactive are the calls of the source. Unless noted, calls come from the whole dose curve; as a rule, active = well fitted curve in the direction sought with a large enough effect; inconclusive = small, poorly fitted or top-dose-only effect, or another doubt; inactive = no such curve, though single readings can be large; an effect the other way counts as inactive or inconclusive.

How the values were obtained:
[1] = molecular target: Lysosomal acid glucosylceramidase (Homo sapiens) (UniProt P04062); assay: Glucocerebrosidase-p2 (AID 348; in the data active = potency below about 10 µM; note: potency is the fitted concentration of half-maximal effect); details: purified GBA, blue fluorogenic substrate, 40 min
Procedure, shortened: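 Compounds titrated from 0.6 nM upwards against 0.2 nM enzyme in pH 5.9 citric acid/KH2PO4, taurocholate, tween-20; blue fluorogenic substrate 80 uM, 40 min room temperature, stopped and read Ex 365/Em 440 for AC50.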

[2] = AP1 Signaling Pathway (AID 357; active = well fitted curve in either direction with a large enough effect, not every such curve was filed as active; note: % is set by controls: 0 for no effect and ±100 for the full control effect); details: ME-180 AP-1-bla reporter, EGF-induced, beta-lactamase ratio, 5 h; at 7.69 µM (top of the series) unless noted
Procedure, shortened: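 ME-180 cells with beta-lactamase reporter under AP-1 response element, stimulated with EC50 EGF; compounds tested in titration series, 5 h at 37 °C. CCF4 substrate added 2.5 h at room temperature; 460/530 nm emission ratio gave %activity and AC50.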

[3] = molecular target: Cytochrome P450 1A2 (Homo sapiens) (UniProt P05177); assay: p450-cyp1a2 (AID 410; calls by dose curve; note: potency is the fitted concentration of half-maximal effect); details: recombinant CYP1A2, luciferin-ME demethylation, luminescence; series mostly up to 57 µM
Procedure, shortened: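 20nM CYP1A2 with 100uM Luciferin-ME (at Km) in 100mM KPO4; compound preincubated 10 min, NADPH regeneration added, 60 min at room temperature. Luciferin quantified by luminescence after detection reagent; normalized to 57 uM furafylline.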

[4] = NFAT Signaling Pathway (AID 444; active = well fitted curve in either direction with a large enough effect, not every such curve was filed as active;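 note: carbachol stimulus at about its EC50 of 1 µM final; % is set by controls: 0 for no effect and ±100 for the full control effect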); details: Jurkat NFAT-bla M1, carbachol, beta-lactamase ratio, 5 h; at 7.69 µM (top of the series) unless noted
Procedure, shortened: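 Jurkat cells carrying an NFAT-driven β-lactamase reporter and co-transfected muscarinic M1 receptor were treated with compound plus carbachol (1 uM final, an EC50 level) for 5 h at 37 °C. CCF4 loading followed for 1 h at RT; 460/530 nm ratio gave %activity.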

[5] = Stat Signaling Pathway (AID 446; active = well fitted curve in either direction with a large enough effect, not every such curve was filed as active;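 note: ME-180 cervical cancer cells given 40 pM IL-6 alongside compound; SIE-controlled beta-lactamase reporter measured as 460/530 nm FRET emission ratio; % is set by controls: 0 for no effect and ±100 for the full control effect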); details: ME-180 SIE beta-lactamase reporter, IL-6 stimulated, 5 h; at 7.69 µM (top of the series) unless noted
Procedure, shortened: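 ME-180 cells carrying a SIE-driven beta-lactamase reporter are stimulated with 40 pM IL-6 for 5 h at 37C in the presence of compound. The 460/530 nm FRET substrate ratio is read after 2.5 h at RT. Data are normalised to 300 pM IL-6 and to 125 nM JAK inhibitor controls.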

[6] = molecular target: Glucocorticoid receptor (Homo sapiens) (UniProt P04150); assay: GR-GFP Redistribution (AID 450;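 active = compounds whose dose series gives a full or clear partial fitted curve of increased nuclear translocation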; note: potency is the fitted concentration of half-maximal effect); details: U2OS GR-GFP nuclear translocation, laser cytometry, 2 h
[7] = molecular target: Glucocorticoid receptor (Homo sapiens) (UniProt P04150); assay: GR-EFC Redistribution (AID 451; calls by dose curve; note: potency is the fitted concentration of half-maximal effect); details: CHO-K1 GR-EFC translocation, beta-gal luminescence, 2 h
Procedure, shortened: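 CHO-K1 cells stably expressing nuclear-localized β-gal enzyme acceptor and GR fused C-terminally to the enzyme donor fragment; ligand-driven nuclear translocation restores β-gal by complementation. Compounds titrated up to 46 uM final, 2 h at 37 °C; luminescence read.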

[8] = molecular target: Mitogen-activated protein kinase 10 (Mus musculus) (UniProt Q61831); assay: JNK3 AlphaScreen Assay (AID 530; active = well fitted curve in either direction with a large enough effect, not every such curve was filed as active;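 note: kinase came from lysate of stimulated human HepG2 cells; signal reports phosphorylation of biotinylated GST-cJun 1-79 at Ser73 with 10 µM ATP; % is set by controls: 0 for no effect and ±100 for the full control effect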); details: JNK3 lysate, c-Jun phosphorylation; series mostly up to 57.1 µM
Procedure, shortened: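 Inhibitors reduce antibody binding to phosphorylated biotin-cJun, lowering AlphaScreen luminescence. Lysates from HepG2 cells pre-activated by IL-1beta plus TNF-alpha supplied JNK3; compounds were titrated.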

[9] = molecular target: Cytochrome P450 3A4 (Homo sapiens) (UniProt P08684); assay: qHTS Assay for Activators of Cytochrome P450 3A4 (AID 885); details: recombinant CYP3A4, Luciferin-PPXE luminescence, 60 min; series mostly up to 57.1 µM; note: nearly all actives have a fitted effect of over 65% in size
Procedure, shortened: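 Human CYP3A4 (20 nM) with Luciferin-PPXE at 25 uM (its KM) in 200 mM KPO4; 10 min compound preincubation, then NADPH regeneration and 60 min reaction at RT. Luciferin read by luminescence; normalized to 57 uM ketoconazole full inhibition.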

[10] = Confirmation and Secondary Assay for Modulators of Hemoglobin Beta Chain Splicing at IVS2 654 locus (AID 910); details: HeLa EGFP-654 splicing reporter, GFP fluorescence, 48 h; series mostly up to 38.3 µM;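 note: per-well total GFP intensity by laser scanning cytometry after 2-day treatment; % of control where 0% means no effect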
Procedure, shortened: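 HeLa cells stably carrying EGFP interrupted by mutant beta-globin IVS2-654 intron (CMV-driven) were treated with compound for 2 days at 37C; corrected splicing was scored as total peak GFP intensity per well (488 nm excitation, 500-520 nm emission).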

[11] = Confirmation and Secondary Assay for Modulators of Hemoglobin Beta Chain Splicing at IVS2 705 locus (AID 930); details: HeLa EGFP-705 splicing reporter, GFP fluorescence, 48 h; series mostly up to 38.3 µM;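 note: HeLa cells stably expressing the EGFP-705 splicing reporter; GFP fluorescence per well restored by corrected splicing of the IVS2-705 intron in EGFP; % of control where 0% means no effect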
Procedure, shortened: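 Per-well GFP, captured at 1 x 8 µm resolution with 488 nm excitation, served as the read-out for HeLa EGFP-705 cells incubated 2 days with test compound versus DMSO.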

[12] = qHTS Assay for Lipid Storage Modulators (AID 1519; calls by dose curve); details: Drosophila S3 cells, BODIPY lipid droplet/cell ratio, laser cytometry, cells loaded with oleic acid; for activity change, negative = inhibition: at 57.5 µM (top of the series)
Procedure, shortened: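 Cells seeded at 5,000 per well were treated with compounds over a concentration series and loaded with oleic acid (400 uM, as added). Lipid droplet fluorescence (488 nm excitation, 500-530 nm channel) was read by laser-scanning cytometry and normalized to 20 uM Triacsin C.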

[13] = molecular target: Ubiquitin carboxyl-terminal hydrolase 1 (Homo sapiens) (UniProt O94782); assay: Inhibitors of USP1/UAF1: Pilot qHTS (AID 504865); details: purified USP1/UAF1, Ub-rhodamine cleavage fluorescence; series mostly up to 54.9 µM;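 note: rhodamine fluorescence freed from ubiquitin-rhodamine substrate followed over time; top concentration of the series differs between compounds; % is set by controls: 0 for no effect and ±100 for the full control effect; nearly all actives have a fitted effect of over 35% in size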
Procedure, shortened: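 Kinetic fluorescence assay: 1nM USP1/UAF1, 15 min compound preincubation, then 150nM Ub-Rho; 480/540 nm.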

[14] = Primary qHTS for small molecule stabilizers of the endoplasmic reticulum resident proteome: Secreted ER Calcium Modulated Protein (SERCaMP) assay (AID 1508630); details: SH-SY5Y GLuc-SERCaMP (Gaussia luciferase released on ER calcium loss) secretion, thapsigargin, luminescence; series mostly up to 38.4 µM; note: % is set by controls: 0 for no effect and ±100 for the full control effect
Procedure, shortened: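 GLuc-SERCaMP-expressing SH-SY5Y cells, pretreated 16 h with compound, are challenged with thapsigargin to empty ER calcium stores; after 4 h, coelenterazine is added directly to the medium and luminescence is imaged.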

[15] = molecular target: 3',5'-cyclic-AMP phosphodiesterase 4B (Homo sapiens) (UniProt Q07343); assay: qHTS Assay for Inhibitors of PDE-IV (AID 607; active = well fitted activation curve with a large enough effect in the main read-out, with a control signal flat, not every such curve was filed as active; note: % of control where 0% means no effect); details: HEK293 ACTOne CNG channel cells, membrane potential fluorescence; series mostly up to 22.9 µM
Procedure, shortened: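 HEK293 ACTOne cells with CNG channel (1000/well), endogenous PDE4; membrane potential dye, compounds up to 22.9 uM final. Fluorescence Ex 535/Em 590; RO 20-1724 (100 uM final) as reference.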

[16] = molecular target: Cytochrome P450 2C19 (Homo sapiens) (UniProt P33261); assay: qHTS Assay for Inhibitors and Substrates of Cytochrome P450 2C19 (AID 899); details: recombinant CYP2C19, luciferin-H EGE luminescence; series mostly up to 57.1 µM; note: potency is the fitted concentration of half-maximal effect; nearly all actives have a fitted effect of over 60% in size
Procedure, shortened: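 NADPH-dependent conversion of Luciferin-H EGE (10uM, at KM) by 5nM enzyme in 50mM KPO4, 60 min at 37C following 10 min compound preincubation. Stopped with luciferin detection buffer; luminescence read after 20 min.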

[17] = molecular target: Cytochrome P450 3A4 (Homo sapiens) (UniProt P08684); assay: qHTS Assay for Inhibitors and Substrates of Cytochrome P450 3A4 (AID 884); details: recombinant CYP3A4, Luciferin-PPXE luminescence; series mostly up to 57.1 µM; note: potency is the fitted concentration of half-maximal effect; nearly all actives have a fitted effect of over 50% in size
Procedure, shortened: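 20 nM human CYP3A4 with 25 uM Luciferin-PPXE (at KM) in 200 mM KPO4, preincubated 10 min with compound; NADPH regeneration started a 60 min RT reaction. Luciferin detected by luminescence, normalized to 57 uM ketoconazole as full inhibition.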

[18] = measured here: cell count channel max response
[19] = measured here: lipid channel max response

Ubiquitin carboxyl-terminal hydrolase 1 (Homo sapiens), sequence (O94782 whole entry, looked up): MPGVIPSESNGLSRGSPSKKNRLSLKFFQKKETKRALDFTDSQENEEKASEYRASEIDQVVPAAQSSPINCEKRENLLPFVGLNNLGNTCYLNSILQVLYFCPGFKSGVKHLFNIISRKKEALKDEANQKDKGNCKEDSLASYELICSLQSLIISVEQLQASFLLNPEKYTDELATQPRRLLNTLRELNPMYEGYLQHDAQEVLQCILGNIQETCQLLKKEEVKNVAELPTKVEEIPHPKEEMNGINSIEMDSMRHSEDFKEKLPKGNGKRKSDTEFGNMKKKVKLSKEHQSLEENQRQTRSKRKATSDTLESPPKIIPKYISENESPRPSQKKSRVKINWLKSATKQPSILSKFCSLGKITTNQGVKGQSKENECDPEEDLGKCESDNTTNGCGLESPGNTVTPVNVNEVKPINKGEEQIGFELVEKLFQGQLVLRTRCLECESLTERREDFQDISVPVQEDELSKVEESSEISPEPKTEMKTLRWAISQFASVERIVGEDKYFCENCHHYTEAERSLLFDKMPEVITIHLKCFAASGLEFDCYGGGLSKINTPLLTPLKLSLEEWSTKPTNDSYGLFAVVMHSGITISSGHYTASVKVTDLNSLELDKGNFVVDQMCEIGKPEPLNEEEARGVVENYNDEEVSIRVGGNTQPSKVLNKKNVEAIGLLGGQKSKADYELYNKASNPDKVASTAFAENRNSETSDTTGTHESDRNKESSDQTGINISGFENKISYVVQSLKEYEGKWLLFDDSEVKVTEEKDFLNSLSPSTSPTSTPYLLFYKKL
Cytochrome P450 3A4 (Homo sapiens), sequence (P08684 whole entry, looked up): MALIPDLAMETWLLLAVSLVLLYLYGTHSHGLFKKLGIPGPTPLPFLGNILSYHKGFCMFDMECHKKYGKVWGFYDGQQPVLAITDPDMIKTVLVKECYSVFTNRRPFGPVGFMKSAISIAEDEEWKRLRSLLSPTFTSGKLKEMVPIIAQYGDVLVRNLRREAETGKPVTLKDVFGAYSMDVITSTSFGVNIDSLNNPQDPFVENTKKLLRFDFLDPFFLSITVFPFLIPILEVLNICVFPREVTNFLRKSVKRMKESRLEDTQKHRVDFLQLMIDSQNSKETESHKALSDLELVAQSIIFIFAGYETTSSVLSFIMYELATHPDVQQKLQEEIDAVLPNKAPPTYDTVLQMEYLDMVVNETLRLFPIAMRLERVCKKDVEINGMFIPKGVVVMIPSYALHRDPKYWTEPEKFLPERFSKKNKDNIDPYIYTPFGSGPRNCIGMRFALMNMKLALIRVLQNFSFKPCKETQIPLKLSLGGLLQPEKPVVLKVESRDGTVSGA
3',5'-cyclic-AMP phosphodiesterase 4B (Homo sapiens), sequence (Q07343 whole entry, looked up): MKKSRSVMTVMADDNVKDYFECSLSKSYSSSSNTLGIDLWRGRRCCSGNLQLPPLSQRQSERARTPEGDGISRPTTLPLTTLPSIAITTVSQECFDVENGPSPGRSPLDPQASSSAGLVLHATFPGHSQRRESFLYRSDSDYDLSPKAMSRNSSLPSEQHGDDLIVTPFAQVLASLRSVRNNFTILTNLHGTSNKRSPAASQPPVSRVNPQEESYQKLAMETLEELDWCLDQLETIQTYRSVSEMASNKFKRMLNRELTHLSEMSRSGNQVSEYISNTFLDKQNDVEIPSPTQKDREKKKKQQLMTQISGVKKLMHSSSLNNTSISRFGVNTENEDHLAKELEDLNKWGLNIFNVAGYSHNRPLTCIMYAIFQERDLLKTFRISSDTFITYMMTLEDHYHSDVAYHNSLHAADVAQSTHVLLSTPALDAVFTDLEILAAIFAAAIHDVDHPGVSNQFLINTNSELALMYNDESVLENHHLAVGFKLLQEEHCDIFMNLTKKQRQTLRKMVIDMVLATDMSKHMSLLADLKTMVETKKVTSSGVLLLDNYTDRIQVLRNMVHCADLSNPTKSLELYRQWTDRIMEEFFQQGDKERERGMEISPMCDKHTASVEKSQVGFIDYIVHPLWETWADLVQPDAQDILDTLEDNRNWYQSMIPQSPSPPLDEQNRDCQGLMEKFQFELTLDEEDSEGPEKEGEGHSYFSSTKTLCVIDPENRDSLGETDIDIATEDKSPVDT
Cytochrome P450 1A2 (Homo sapiens), sequence (P05177 whole entry, looked up): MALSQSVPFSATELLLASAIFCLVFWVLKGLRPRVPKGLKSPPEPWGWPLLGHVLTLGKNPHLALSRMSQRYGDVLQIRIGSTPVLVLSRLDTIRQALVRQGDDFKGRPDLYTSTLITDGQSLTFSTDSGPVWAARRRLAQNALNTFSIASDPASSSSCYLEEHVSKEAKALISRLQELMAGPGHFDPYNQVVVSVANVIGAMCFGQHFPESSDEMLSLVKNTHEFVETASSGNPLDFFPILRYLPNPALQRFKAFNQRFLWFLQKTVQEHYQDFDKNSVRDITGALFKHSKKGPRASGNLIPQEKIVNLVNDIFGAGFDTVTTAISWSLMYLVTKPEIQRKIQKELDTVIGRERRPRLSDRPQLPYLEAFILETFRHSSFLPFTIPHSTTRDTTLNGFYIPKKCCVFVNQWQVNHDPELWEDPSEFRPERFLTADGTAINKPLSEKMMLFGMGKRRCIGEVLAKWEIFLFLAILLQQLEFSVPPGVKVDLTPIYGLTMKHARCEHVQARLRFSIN
Cytochrome P450 2C19 (Homo sapiens), sequence (P33261 whole entry, looked up): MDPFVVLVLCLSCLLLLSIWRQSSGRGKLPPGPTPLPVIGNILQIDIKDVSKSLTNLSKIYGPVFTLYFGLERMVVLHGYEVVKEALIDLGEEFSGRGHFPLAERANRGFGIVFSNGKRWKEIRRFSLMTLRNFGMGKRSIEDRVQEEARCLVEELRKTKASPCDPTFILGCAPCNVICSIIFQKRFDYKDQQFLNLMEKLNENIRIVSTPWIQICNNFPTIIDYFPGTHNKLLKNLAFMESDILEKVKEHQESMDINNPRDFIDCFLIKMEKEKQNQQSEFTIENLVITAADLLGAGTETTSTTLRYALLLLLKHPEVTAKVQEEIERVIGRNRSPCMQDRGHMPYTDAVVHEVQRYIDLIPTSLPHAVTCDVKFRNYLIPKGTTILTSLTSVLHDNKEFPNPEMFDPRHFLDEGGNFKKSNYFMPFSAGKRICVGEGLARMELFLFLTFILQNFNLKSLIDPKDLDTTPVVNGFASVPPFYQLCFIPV
Lysosomal acid glucosylceramidase (Homo sapiens), sequence (P04062 whole entry, looked up): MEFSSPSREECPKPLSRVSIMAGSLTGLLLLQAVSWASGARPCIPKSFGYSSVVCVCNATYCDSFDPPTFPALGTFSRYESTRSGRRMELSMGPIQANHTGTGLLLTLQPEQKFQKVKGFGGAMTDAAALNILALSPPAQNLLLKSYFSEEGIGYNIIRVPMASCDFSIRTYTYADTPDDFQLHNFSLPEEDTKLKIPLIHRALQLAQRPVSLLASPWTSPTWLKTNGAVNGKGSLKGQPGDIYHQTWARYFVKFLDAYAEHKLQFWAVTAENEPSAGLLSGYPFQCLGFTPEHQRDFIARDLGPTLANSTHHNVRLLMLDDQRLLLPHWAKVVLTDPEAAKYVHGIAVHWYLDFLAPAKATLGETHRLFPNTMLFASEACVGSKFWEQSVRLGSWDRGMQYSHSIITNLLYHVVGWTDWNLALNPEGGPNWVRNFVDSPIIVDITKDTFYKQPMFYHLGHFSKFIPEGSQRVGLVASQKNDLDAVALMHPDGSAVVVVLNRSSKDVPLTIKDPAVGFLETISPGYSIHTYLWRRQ
Glucocorticoid receptor (Homo sapiens), sequence (P04150 whole entry, looked up, the tested form may be a part): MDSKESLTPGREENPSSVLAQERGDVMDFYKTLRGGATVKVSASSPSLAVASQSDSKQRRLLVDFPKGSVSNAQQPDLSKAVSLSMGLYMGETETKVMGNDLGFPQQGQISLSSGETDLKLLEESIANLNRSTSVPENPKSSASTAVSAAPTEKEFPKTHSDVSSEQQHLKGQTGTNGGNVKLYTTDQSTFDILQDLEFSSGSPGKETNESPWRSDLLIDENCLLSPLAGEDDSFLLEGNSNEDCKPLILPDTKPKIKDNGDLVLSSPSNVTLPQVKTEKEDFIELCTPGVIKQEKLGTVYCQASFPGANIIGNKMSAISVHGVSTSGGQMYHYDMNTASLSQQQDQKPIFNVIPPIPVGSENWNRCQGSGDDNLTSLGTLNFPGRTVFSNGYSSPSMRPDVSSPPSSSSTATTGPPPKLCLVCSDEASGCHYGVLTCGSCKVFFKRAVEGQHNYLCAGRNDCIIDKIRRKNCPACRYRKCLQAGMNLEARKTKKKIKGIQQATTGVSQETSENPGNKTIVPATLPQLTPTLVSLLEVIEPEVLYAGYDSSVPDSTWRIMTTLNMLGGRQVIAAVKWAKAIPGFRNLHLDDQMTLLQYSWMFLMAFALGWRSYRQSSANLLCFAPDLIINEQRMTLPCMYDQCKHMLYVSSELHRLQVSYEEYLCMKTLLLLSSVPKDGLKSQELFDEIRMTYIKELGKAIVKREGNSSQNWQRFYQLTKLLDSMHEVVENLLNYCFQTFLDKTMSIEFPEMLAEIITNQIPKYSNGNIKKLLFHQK

Row | Structure (SMILES) | Potency [1] | activity change, negative = inhibition [2] | Potency [3] | activity change, negative = inhibition [4] | activity, negative = inhibition [5] | Potency [6] | Potency [7] | outcome [8] | Potency [9] | outcome [10] | outcome [11] | activity change, negative = inhibition [12] | max response [12, 18] | max response [12, 19] | Potency [13] | Potency [14] | Potency [15] | Potency [16] | Potency [17]
1 | CN(C)Cc1ccccc1-c1nc(NCc2ccccc2)c2ccccc2n1 | > 11.4 µM (inactive) | 15.5% (inactive) | 1.26 µM (active) | -17.2% (inactive) | 4.49% (inactive) | > 46 µM (inactive) | > 46 µM (inactive) | inactive | inactive | inactive | inactive | 5.53% (inactive) | 1.11% | 6.16% | inactive | inactive | – | – | –
2 | CN(Cc1ccco1)c1cc(-c2ccccc2Cl)ncn1 | > 11.4 µM (inactive) | -3.34% (inactive) | 2.51 µM (active) | -22.4% (inactive) | 5.83% (inactive) | > 46 µM (inactive) | > 46 µM (inactive) | inactive | – | inactive | inactive | 6.03% (inactive) | -2.55% | 5.54% | inactive | inactive | inactive | 7.94 µM (active) | –
3 | COc1ccccc1-c1nccc(-n2ccnc2)n1 | > 11.4 µM (inactive) | 10.1% (inactive) | 0.158 µM (active) | -2.21% (inactive) | 11.9% (inactive) | > 46 µM (inactive) | > 46 µM (inactive) | inactive | inactive | inactive | inactive | 10.5% (inactive) | 15.1% | 27.4% | inactive | inactive | inactive | – | 1.58 µM (active)
4 | COc1ccccc1-c1cncnc1Nc1ccc(F)cc1 | > 11.4 µM (inactive) | -12.4% (inactive) | 7.94 µM (active) | 1.41% (inactive) | 4.34% (inactive) | > 46 µM (inactive) | > 46 µM (inactive) | inactive | inactive | inactive | inactive | 10.5% (inactive) | 9.46% | 20.1% | inactive | inactive | inactive | 5.01 µM (active) | 0.158 µM (active)
5 | COc1ccccc1-c1cncnc1NCc1cccnc1 | > 11.4 µM (inactive) | -10.2% (inactive) | 6.31 µM (active) | -4.56% (inactive) | 4% (inactive) | > 46 µM (inactive) | > 46 µM (inactive) | inactive | inactive | inactive | inactive | 7.04% (inactive) | 11.1% | 18.5% | inactive | inactive | inactive | 3.16 µM (active) | 0.501 µM (active)
